# Measured values published in the antibiotic and cytotoxicity screens of Wong et al. (2023).
# In all, about 39,000 compounds went through this assay and about 3,300 (8.5%) were called active. Shown is part of a subset that was picked to be rich in actives.
# Test system: HepG2
# Assay: cytotoxicity call (relative viability < 0.9)
# Details: 10 µM
row,Compound,cytotoxicity call
1,COc1ccc(S(=O)(=O)N(C)C[C@H]2Oc3ccc(NS(=O)(=O)c4ccc(C)cc4)cc3C(=O)N([C@H](C)CO)C[C@H]2C)cc1,inactive
2,C[C@@H]1CN([C@H](C)CO)C(=O)c2cc(NC(=O)Nc3ccc(F)cc3)ccc2O[C@@H](C)CCCCO[C@H]1CN(C)Cc1ccc(Cl)c(Cl)c1,active
3,CC(C)NC(=O)Nc1ccc2c(c1)CC(=O)N([C@H](C)CO)C[C@@H](C)[C@H](CN(C)C(=O)NC1CCCCC1)O2,inactive
4,O=C(Cc1ccncc1)Nc1ccc2c(c1)[C@H]1C[C@H](CC(=O)N3CCc4ccccc4C3)O[C@H](CO)[C@H]1O2,inactive
5,CC(C)NC(=O)Nc1cccc2c1O[C@H](CN(C)Cc1ccc(Oc3ccccc3)cc1)[C@@H](C)CN([C@H](C)CO)C2=O,inactive
6,O=c1cc(-c2ccccc2)oc2c(O)c(O)ccc12,active
7,C[C@@H]1CN([C@@H](C)CO)C(=O)CCCn2cc(nn2)CO[C@H]1CN(C)S(=O)(=O)c1ccc(Cl)cc1,inactive
8,CC(C)NC(=O)Nc1cccc2c1O[C@H](CN(C)Cc1ccc(C(=O)O)cc1)[C@H](C)CN([C@H](C)CO)C2=O,inactive
9,Cc1c(C)n2c3c(=O)[nH]c(=O)n(C)c3nc2n1C,inactive
10,C[C@@H]1CN([C@@H](C)CO)C(=O)c2cc(C#CCc3ccccc3)cnc2O[C@H]1CN(C)C(=O)C1CCOCC1,inactive
11,Cc1cc(C)n(C(=O)Cn2cc([N+](=O)[O-])cn2)n1,inactive
12,O=C1OCCC/C=C\[C@H]2O[C@@]34C=CCN(c5ccc6ccccc6c5)C(=O)[C@H]3N(CCCCCO)C(=O)[C@@H]4[C@@H]12,inactive
13,C[C@H](CO)N1C[C@H](C)[C@@H](CN(C)Cc2ccc(Cl)c(Cl)c2)Oc2c(NC(=O)NC3CCCCC3)cccc2C1=O,inactive
14,C[C@@H]1CN([C@H](C)CO)C(=O)Cc2cc(NC(=O)Nc3cccc4ccccc34)ccc2O[C@H]1CN(C)Cc1ccccc1,inactive
15,CN(C)CCOC(c1ccccc1)c1ccccc1.Cl,inactive
16,O=C1c2c(O)cc(CO)cc2C(OC2OC(CO)C(O)C(O)C2O)c2cccc(OC3OC(CO)C(O)C(O)C3O)c21 (stereo not drawn) [CASANTHRANOL [cascaroside A shown] ],inactive
17,COc1ccc(S(=O)(=O)N(C)C[C@@H]2Oc3ccc(NS(=O)(=O)c4ccc(F)cc4)cc3CC(=O)N([C@@H](C)CO)C[C@@H]2C)cc1,inactive
18,C[C@H](CO)N1C[C@H](C)[C@@H](CN(C)C(=O)Nc2cccc3ccccc23)Oc2c(NC(=O)c3nc4ccccc4s3)cccc2C1=O,active
19,C[C@@H]1CN([C@H](C)CO)C(=O)c2cc(NS(=O)(=O)c3ccc(F)cc3)ccc2O[C@H]1CN(C)S(C)(=O)=O,inactive

row,Compound,cytotoxicity call
1,CN1C(=O)c2cc(NC(=O)Cc3cccs3)ccc2OC[C@H]2O[C@@H](CC(=O)NCc3ccc(-c4ccccc4)cc3)CC[C@@H]21,inactive
2,C[C@H]1CN([C@@H](C)CO)C(=O)c2cccc(NC(=O)Nc3ccc(C(F)(F)F)cc3)c2O[C@H]1CN(C)C(=O)Nc1ccc(C(F)(F)F)cc1,inactive
3,O=C(O)Cc1ccc(O)c(O)c1,inactive
4,CCOC(=O)[C@H](CCc1ccccc1)N[C@@H](C)C(=O)N1C(=O)N(C)C[C@H]1C(=O)O,inactive
5,C[C@@H]1CCCCO[C@@H](CN(C)S(=O)(=O)c2ccc(F)cc2)[C@@H](C)CN([C@@H](C)CO)C(=O)c2cc(NC(=O)Nc3ccc(F)cc3)ccc2O1,active
6,NC[C@@H](O)c1ccc2ccccc2c1,inactive
7,C[C@@H]1CCCCO[C@H](CN(C)C(=O)Nc2cccc3ccccc23)[C@H](C)CN([C@H](C)CO)C(=O)c2cc(NS(=O)(=O)c3ccc(Cl)cc3)ccc2O1,active
8,Cc1ccc(S(=O)(=O)N(C)C[C@@H]2Oc3c(NC(=O)Nc4ccc(C(F)(F)F)cc4)cccc3C(=O)N([C@H](C)CO)C[C@H]2C)cc1,inactive
9,C[C@@H]1CCCCO[C@@H](CN(C)Cc2ccc(Cl)c(Cl)c2)[C@@H](C)CN([C@@H](C)CO)C(=O)c2cc(NC(=O)NC3CCCCC3)ccc2O1,active
10,O=C(NCCCN1CCOCC1)[C@H]1[C@H](CO)[C@H]2Cn3c(cccc3=O)[C@@H]1N2C(=O)NC1CCCC1,inactive
11,CC1(C)CCC(CN2CCN(c3ccc(C(=O)NS(=O)(=O)c4ccc(NCC5CCOCC5)c([N+](=O)[O-])c4)c(Oc4cnc5[nH]ccc5c4)c3)CC2)=C(c2ccc(Cl)cc2)C1,inactive
12,Cc1ccc(S(=O)(=O)Nc2ccc3c(c2)C(=O)N([C@@H](C)CO)C[C@H](C)[C@@H](CN(C)Cc2ccc(Cl)c(Cl)c2)OCCCC[C@H](C)O3)cc1,active
13,C[C@@H]1CCCCO[C@H](CN(C)Cc2ccccc2)[C@H](C)CN([C@@H](C)CO)C(=O)c2cc(NC(=O)Nc3ccc(C(F)(F)F)cc3)ccc2O1,active
14,C[C@H]1CN([C@@H](C)CO)C(=O)Cc2cc(NC(=O)Nc3ccc(F)cc3)ccc2O[C@H]1CN(C)Cc1ccc(Cl)c(Cl)c1,active
15,C[C@H]1CN([C@@H](C)CO)C(=O)c2cc(NC(=O)C3CC3)ccc2O[C@@H]1CN(C)C(=O)NC1CCCCC1,inactive
16,CC(C)NC(=O)N(C)C[C@@H]1Oc2ncc(-c3ccc(C(=O)N(C)C)cc3)cc2C(=O)N([C@@H](C)CO)C[C@H]1C,inactive
17,CS(=O)(=O)Nc1ccc2oc3c(OC(F)F)ccc(C(=O)Nc4c(Cl)cncc4Cl)c3c2c1,inactive
18,C[C@@H]1CCCCO[C@@H](CN(C)S(=O)(=O)c2ccccc2)[C@H](C)CN([C@@H](C)CO)C(=O)c2cc(NS(=O)(=O)c3ccc(Cl)cc3)ccc2O1,inactive
19,O=C1O[C@@H](c2ccccc2)[C@@H](c2ccccc2)N2[C@@H](c3ccc(OCCO)cc3)[C@]3(C(=O)Nc4ccc(C#CC5=CCCCC5)cc43)[C@@H](C(=O)N3CCN(c4ncccn4)CC3)[C@H]12,inactive
